Several values for one entry are separate records, joined by “and”; a condition that tells them apart may be missing. Equal values may be shown once.
Test: modulators of CIT2-GFP expression in yeast, primary screen, S. cerevisiae, GFP fusion, multiplex flow cytometry (AID 1870);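 note: barcoded CIT2-GFP strain pooled with four other GFP strains with rapamycin as positive control; median GFP fluorescence per well over plate mean of DMSO wells so 100% = DMSO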
Conditions: 3 h, at 10 µM, hits give high values;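 active = percent response above a set limit, the screen-wide mean plus 3 SD (cut at about 130% in these data); inactive = the rest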

Percent response of DMSO control, inactive:
S=C(NCCOCCOCCNC(=S)Nc1ccccc1)Nc1ccccc1 86.3%
Cc1ccc(CN2CCN(Cc3cn[nH]c3C3CCCCC3)CC2CCO)cc1 (configuration not stated) 97.7%
OCCC1CN(Cc2ccccc2-c2ccco2)CCN1C1CCCC1 (configuration not stated) 93.1%
COc1ccc2oc(-c3ccco3)cc(=O)c2c1 100%
Nc1nc2c(nc(SCc3ccccc3Br)n2C2OC(CO)C(O)C2O)c(=O)[nH]1 (configuration not stated) 101%
O=C(CCC(=O)NCCO)NCCO 97.7%
Cc1cc(=O)[nH]c(=S)[nH]1 106%
CN(C)C(=O)Oc1cccc([N+](C)(C)C)c1 100% and 91%
COc1cc(/C=C/C(=O)O)cc(S(=O)(=O)NCCCO)c1OC 91%
COC(=O)c1sccc1NC(=O)Nc1ccccc1F 105%
CC1(C)C(=O)OC(/C=C\c2ccccc2)C(C)(C)C1=O (configuration not stated) 95.7%
O=C(/C=C/c1ccc(F)cc1)NC(=S)N1CCCCC1c1cccnc1 (configuration not stated) 112%
COc1cc2c(cc1OC)C1(CCCC1)CNC2c1cccc([N+](=O)[O-])c1 (configuration not stated) 95.8%
O=C(NCCO)c1ccc(Cl)c(Cl)c1 102%
N#C/C(=C\c1ccc(O)c(O)c1)C(=O)NCCCc1ccccc1 98.3%
CSCC[C@H](NC(=O)OC(C)(C)C)C(=O)N1CCC(C(=O)N[C@@H](C)C(=O)O)CC1 102%
Cc1cc(-c2nn(-c3ccccc3F)cc2CN2CCCC(O)C2)c(C)s1 (configuration not stated) 97.7%

Source: PubChem BioAssay
